Results published in PMC7862700, “An all-to-all approach to the identification of sequence-specific readers for epigenetic DNA modifications on cytosine”.

Experiments:
Experiment in all cases: DAPPL (digital affinity profiling via proximity ligation, sequencing); 10 mM Tris-HCl pH 7.5, 50 mM NaCl, 1 mM DTT, 4% glycerol, room temperature, 30 min; GST-TFs on glutathione beads, 16-mer random dsDNA library, 0.1% formaldehyde crosslink after washing; high values mean tight binding
Conditions in all cases: protein: recombinant; tags: N-terminal GST; dsDNA, one strand shown
FLI1 = target: T1, FLI1 (Homo sapiens, UniProt Q01543 1-452)
T1 sequence: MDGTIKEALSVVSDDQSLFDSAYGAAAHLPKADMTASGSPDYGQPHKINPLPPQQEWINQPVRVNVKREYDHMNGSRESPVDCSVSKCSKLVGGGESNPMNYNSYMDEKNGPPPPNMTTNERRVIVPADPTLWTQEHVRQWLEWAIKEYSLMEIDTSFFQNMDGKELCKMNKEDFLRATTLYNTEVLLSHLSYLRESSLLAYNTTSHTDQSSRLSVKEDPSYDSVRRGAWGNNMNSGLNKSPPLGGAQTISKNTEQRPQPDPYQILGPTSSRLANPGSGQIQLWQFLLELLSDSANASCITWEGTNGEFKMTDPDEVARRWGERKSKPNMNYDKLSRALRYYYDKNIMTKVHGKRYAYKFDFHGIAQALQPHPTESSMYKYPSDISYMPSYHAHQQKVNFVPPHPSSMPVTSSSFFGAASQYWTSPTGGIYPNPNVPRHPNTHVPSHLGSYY
Method in brief: (§1)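 Sequencing on an Illumina NextSeq500 followed washing, crosslinking with 0.1% formaldehyde, proximity ligation (BsaI/T4 ligase, 1 h, 37 °C) and PCR amplification of pools that had been incubated for 30 min at room temperature with 200 nmole of a random double-stranded 16-mer DNA library in Tris/NaCl/DTT/glycerol buffer. Each pool held DNA-barcoded human transcription factors, expressed in yeast as GST fusions and captured on glutathione beads, plus a tag-only sample. Binding signal is a hexamer's read frequency for a factor divided by its frequency in the tag-only sample.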

ELK1 = target: T2, ELK1 (Homo sapiens, UniProt P19419 1-428)
T2 sequence: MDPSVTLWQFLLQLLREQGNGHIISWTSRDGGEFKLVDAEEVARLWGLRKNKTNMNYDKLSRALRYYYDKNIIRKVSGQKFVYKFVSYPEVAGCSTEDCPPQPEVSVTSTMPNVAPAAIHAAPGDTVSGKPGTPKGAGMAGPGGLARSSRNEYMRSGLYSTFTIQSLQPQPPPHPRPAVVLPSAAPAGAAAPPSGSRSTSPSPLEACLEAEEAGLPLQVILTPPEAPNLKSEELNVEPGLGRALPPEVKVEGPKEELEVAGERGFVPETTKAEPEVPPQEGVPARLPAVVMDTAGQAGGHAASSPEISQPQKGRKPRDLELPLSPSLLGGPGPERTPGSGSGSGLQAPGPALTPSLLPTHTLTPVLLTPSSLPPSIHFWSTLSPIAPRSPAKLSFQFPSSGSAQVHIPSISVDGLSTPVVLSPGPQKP
Method in brief: as §1

GABPA = target: T3, GABPA (Homo sapiens, UniProt Q06546 1-454)
T3 sequence: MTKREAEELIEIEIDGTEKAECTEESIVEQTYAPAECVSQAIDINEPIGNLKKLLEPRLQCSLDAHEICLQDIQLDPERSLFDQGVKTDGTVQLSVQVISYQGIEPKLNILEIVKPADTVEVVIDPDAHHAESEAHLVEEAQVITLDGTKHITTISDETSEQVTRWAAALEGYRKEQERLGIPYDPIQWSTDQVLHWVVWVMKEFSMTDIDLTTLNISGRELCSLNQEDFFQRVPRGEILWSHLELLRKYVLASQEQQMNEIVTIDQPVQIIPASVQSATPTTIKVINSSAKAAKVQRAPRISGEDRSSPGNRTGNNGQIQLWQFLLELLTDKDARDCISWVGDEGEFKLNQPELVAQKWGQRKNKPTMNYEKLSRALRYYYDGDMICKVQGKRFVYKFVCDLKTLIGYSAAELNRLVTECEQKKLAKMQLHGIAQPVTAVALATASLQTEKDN
Method in brief: as §1

ERG = target: T4, ERG (Homo sapiens, UniProt P11308 1-479)
T4 sequence: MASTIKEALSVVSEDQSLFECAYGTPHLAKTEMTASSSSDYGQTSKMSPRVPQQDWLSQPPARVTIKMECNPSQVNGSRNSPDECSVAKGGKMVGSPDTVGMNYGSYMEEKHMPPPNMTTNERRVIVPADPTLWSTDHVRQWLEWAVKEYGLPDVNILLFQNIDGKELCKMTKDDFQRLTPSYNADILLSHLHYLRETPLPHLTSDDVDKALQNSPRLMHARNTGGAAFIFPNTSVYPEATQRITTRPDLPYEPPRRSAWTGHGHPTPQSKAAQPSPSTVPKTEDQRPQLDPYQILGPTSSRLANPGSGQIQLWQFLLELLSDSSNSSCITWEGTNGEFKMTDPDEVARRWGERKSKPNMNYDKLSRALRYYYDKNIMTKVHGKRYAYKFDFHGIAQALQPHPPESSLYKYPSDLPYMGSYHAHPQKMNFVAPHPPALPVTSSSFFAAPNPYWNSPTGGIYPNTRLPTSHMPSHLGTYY
Method in brief: as §1

ELF1 = ELF1 (Homo sapiens, UniProt P32519 1-619)
Chain of ELF1 (P32519 whole entry): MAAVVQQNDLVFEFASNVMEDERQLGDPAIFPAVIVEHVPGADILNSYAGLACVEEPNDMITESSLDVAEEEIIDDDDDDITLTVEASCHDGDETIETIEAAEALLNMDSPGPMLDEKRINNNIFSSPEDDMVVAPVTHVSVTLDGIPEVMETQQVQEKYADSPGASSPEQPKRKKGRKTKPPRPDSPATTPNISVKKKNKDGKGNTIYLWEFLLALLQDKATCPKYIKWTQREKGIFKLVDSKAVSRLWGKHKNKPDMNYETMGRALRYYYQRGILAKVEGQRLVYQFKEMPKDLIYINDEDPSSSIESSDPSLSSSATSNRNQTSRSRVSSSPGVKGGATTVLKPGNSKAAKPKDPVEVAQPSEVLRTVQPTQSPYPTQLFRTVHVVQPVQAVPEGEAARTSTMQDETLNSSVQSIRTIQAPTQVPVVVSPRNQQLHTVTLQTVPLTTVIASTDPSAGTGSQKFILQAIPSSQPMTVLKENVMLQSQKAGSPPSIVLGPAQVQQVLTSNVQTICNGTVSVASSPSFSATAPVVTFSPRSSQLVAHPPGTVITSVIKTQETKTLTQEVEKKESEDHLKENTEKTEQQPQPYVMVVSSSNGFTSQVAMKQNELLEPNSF
Method in brief: as §1

EHF = target: T5, EHF (Homo sapiens, UniProt Q9NZC4 1-300)
T5 sequence: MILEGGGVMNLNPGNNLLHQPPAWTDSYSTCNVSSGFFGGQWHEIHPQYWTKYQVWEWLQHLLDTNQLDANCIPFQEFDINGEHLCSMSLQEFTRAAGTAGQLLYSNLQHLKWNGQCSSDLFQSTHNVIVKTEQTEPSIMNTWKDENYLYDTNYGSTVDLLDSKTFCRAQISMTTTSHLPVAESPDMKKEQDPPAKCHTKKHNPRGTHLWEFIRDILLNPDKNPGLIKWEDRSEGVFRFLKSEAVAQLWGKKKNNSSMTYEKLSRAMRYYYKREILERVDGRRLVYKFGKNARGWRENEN
Method in brief: as §1

SPI1 = SPI1 (Homo sapiens, UniProt P17947 1-270)
Method in brief: as §1

SPIB = SPIB (Homo sapiens, UniProt Q01892 1-262)
Chain of SPIB (Q01892 whole entry): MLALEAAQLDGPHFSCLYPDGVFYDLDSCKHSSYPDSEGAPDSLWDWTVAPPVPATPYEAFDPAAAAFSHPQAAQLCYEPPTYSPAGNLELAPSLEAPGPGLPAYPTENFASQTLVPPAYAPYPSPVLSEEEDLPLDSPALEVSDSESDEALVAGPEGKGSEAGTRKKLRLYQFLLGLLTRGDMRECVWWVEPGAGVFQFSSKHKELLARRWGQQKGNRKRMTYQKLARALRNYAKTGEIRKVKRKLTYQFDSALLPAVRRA
Method in brief: as §1

ELK3 = target: T6, ELK3 (Homo sapiens, UniProt P41970 1-407)
T6 sequence: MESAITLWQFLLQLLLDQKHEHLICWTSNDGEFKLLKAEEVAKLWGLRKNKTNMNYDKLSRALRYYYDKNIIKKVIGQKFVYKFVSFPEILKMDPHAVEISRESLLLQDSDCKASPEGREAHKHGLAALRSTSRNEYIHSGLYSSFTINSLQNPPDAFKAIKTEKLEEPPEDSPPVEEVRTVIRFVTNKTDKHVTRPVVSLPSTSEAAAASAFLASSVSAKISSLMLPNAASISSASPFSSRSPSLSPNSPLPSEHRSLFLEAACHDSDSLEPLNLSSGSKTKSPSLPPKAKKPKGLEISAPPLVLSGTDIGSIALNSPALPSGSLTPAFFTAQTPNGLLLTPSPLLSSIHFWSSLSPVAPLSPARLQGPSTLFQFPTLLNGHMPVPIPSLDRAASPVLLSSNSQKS
Method in brief: as §1

Row | Sequence | binding signal (FLI1) | binding signal (ELK1) | binding signal (GABPA) | binding signal (ERG) | binding signal (ELF1) | binding signal (EHF) | binding signal (SPI1) | binding signal (SPIB) | binding signal (ELK3)
1 | CCCGCC | 1.46 fold enrichment (6-mer frequency, TF over GST control) | 1.75 fold enrichment (6-mer frequency, TF over GST control) | 1.57 fold enrichment (6-mer frequency, TF over GST control) | 1.5 fold enrichment (6-mer frequency, TF over GST control) | 1.58 fold enrichment (6-mer frequency, TF over GST control) | 1.53 fold enrichment (6-mer frequency, TF over GST control) | 1.44 fold enrichment (6-mer frequency, TF over GST control) | 1.31 fold enrichment (6-mer frequency, TF over GST control) | 1.63 fold enrichment (6-mer frequency, TF over GST control)
2 | ATTTAA | 1.24 fold enrichment (6-mer frequency, TF over GST control) | 1.12 fold enrichment (6-mer frequency, TF over GST control) | 1.14 fold enrichment (6-mer frequency, TF over GST control) | 1.14 fold enrichment (6-mer frequency, TF over GST control) | 1.22 fold enrichment (6-mer frequency, TF over GST control) | 1.2 fold enrichment (6-mer frequency, TF over GST control) | 1.16 fold enrichment (6-mer frequency, TF over GST control) | 1.15 fold enrichment (6-mer frequency, TF over GST control) | 1.28 fold enrichment (6-mer frequency, TF over GST control)
3 | AATTAG | 1.18 fold enrichment (6-mer frequency, TF over GST control) | 1.09 fold enrichment (6-mer frequency, TF over GST control) | 1.13 fold enrichment (6-mer frequency, TF over GST control) | 1.11 fold enrichment (6-mer frequency, TF over GST control) | 1.12 fold enrichment (6-mer frequency, TF over GST control) | 1.06 fold enrichment (6-mer frequency, TF over GST control) | 1.1 fold enrichment (6-mer frequency, TF over GST control) | 1.11 fold enrichment (6-mer frequency, TF over GST control) | 1.09 fold enrichment (6-mer frequency, TF over GST control)
4 | ACTTTC | 1.55 fold enrichment (6-mer frequency, TF over GST control) | 1.65 fold enrichment (6-mer frequency, TF over GST control) | 1.59 fold enrichment (6-mer frequency, TF over GST control) | 1.46 fold enrichment (6-mer frequency, TF over GST control) | 1.63 fold enrichment (6-mer frequency, TF over GST control) | 1.59 fold enrichment (6-mer frequency, TF over GST control) | 1.66 fold enrichment (6-mer frequency, TF over GST control) | 1.7 fold enrichment (6-mer frequency, TF over GST control) | 1.62 fold enrichment (6-mer frequency, TF over GST control)
5 | CCCCAA | 1.1 fold enrichment (6-mer frequency, TF over GST control) | 1.16 fold enrichment (6-mer frequency, TF over GST control) | 1.16 fold enrichment (6-mer frequency, TF over GST control) | 1.18 fold enrichment (6-mer frequency, TF over GST control) | 1.19 fold enrichment (6-mer frequency, TF over GST control) | 1.23 fold enrichment (6-mer frequency, TF over GST control) | 1.2 fold enrichment (6-mer frequency, TF over GST control) | 1.07 fold enrichment (6-mer frequency, TF over GST control) | 1.09 fold enrichment (6-mer frequency, TF over GST control)
6 | AATAGC | 1.17 fold enrichment (6-mer frequency, TF over GST control) | 1.14 fold enrichment (6-mer frequency, TF over GST control) | 1.17 fold enrichment (6-mer frequency, TF over GST control) | 1.12 fold enrichment (6-mer frequency, TF over GST control) | 1.09 fold enrichment (6-mer frequency, TF over GST control) | 1.23 fold enrichment (6-mer frequency, TF over GST control) | 1.15 fold enrichment (6-mer frequency, TF over GST control) | 1.16 fold enrichment (6-mer frequency, TF over GST control) | 1.1 fold enrichment (6-mer frequency, TF over GST control)
7 | AAGTTA | 1.25 fold enrichment (6-mer frequency, TF over GST control) | 1.26 fold enrichment (6-mer frequency, TF over GST control) | 1.19 fold enrichment (6-mer frequency, TF over GST control) | 1.27 fold enrichment (6-mer frequency, TF over GST control) | 1.27 fold enrichment (6-mer frequency, TF over GST control) | 1.24 fold enrichment (6-mer frequency, TF over GST control) | 1.24 fold enrichment (6-mer frequency, TF over GST control) | 1.12 fold enrichment (6-mer frequency, TF over GST control) | 1.23 fold enrichment (6-mer frequency, TF over GST control)
